Paper PMC5540273 (PLoS ONE, 2017)

Assays:
Conditions in all cases: concentration: 1 μM, replicates: in singlicate; n = 1
[1] = system: RPS6KA4(Kin.Dom.1-N-terminal)
[2] = system: RPS6KA4(Kin.Dom.2-C-terminal)
[3] = system: RPS6KA5(Kin.Dom.1-N-terminal)
[4] = system: RPS6KA5(Kin.Dom.2-C-terminal)
[5] = system: T1, RSK1(Kin.Dom.1-N-terminal)
T1 construct: gene RPS6KA1

[6] = system: T2, RSK1(Kin.Dom.2-C-terminal)
T2 construct: gene RPS6KA1

[7] = system: T3, RSK2(Kin.Dom.1-N-terminal)
T3 construct: gene RPS6KA3

[8] = system: T4, RSK2(Kin.Dom.2-C-terminal)
T4 construct: gene RPS6KA3

[9] = system: T5, RSK3(Kin.Dom.1-N-terminal)
T5 construct: gene RPS6KA2

[10] = system: T6, RSK3(Kin.Dom.2-C-terminal)
T6 construct: gene RPS6KA2

[11] = system: T7, RSK4(Kin.Dom.1-N-terminal)
T7 construct: gene RPS6KA6

[12] = system: T8, RSK4(Kin.Dom.2-C-terminal)
T8 construct: gene RPS6KA6

S6K1 = system: S6K1
SBK1 = system: SBK1
SGK2 = system: SGK2
SGK3 = system: SGK3
SGK = system: SGK
SIK2 = system: SIK2
SIK = system: SIK
SLK = system: SLK
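Further: KINOMEscan kinase panel screen.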

Structure (SMILES)	%Inh [1]	%Inh [2]	%Inh [3]	%Inh [4]	%Inh [5]	%Inh [6]	%Inh [7]	%Inh [8]	%Inh [9]	%Inh [10]	%Inh [11]	%Inh [12]	%Inh (S6K1)	%Inh (SBK1)	%Inh (SGK2)	%Inh (SGK3)	%Inh (SGK)	%Inh (SIK2)	%Inh (SIK)	%Inh (SLK)
CN1CCN(Cc2ccc(NC(=O)Nc3ccc(N(C)c4ccnc(Nc5ccc(CS(C)(=O)=O)cc5)n4)cc3)cc2)CC1.Cl [GW827654]	39%	16%	0%	0%	75%	15%	0%	46%	42%	25%	6%	57%	17%	0%	58%	21%	53%	15%	22%	97.3%
CS(=O)(=O)c1cccc(CNc2nc(Nc3ccc4c(c3)CCC(=O)N4)ncc2C(F)(F)F)c1	26%	0%	0%	5%	44%	0%	80%	0%	59%	0%	85%	0%	16%	67%	0%	2%	27%	23%	0%	20%
COc1ccc(C2=C(Nc3cccc(O)c3)C(=O)NC2=O)cc1 [SB-390766]	0%	0%	2%	0%	32%	0%	24%	96.4%	3%	21%	0%	20%	17%	8%	11%	9%	0%	0%	0%	27%
COc1cc(Nc2nccc(N3CCC(NC(=O)Nc4ccc5c(c4)OCO5)C3)n2)cc(OC)c1OC (stereo not shown) [GSK1379766]	0%	0%	1%	18%	22%	2%	5%	0%	10%	5%	0%	14%	17%	10%	0%	11%	0%	0%	8%	36%
Cl.O=C(Nc1ccc(Oc2ccc3[nH]c(NC(=O)c4ccco4)nc3c2)cc1)Nc1cc(C(F)(F)F)ccc1F [GW683134]	16%	0%	14%	6%	0%	16%	3%	3%	54%	9%	0%	13%	45%	3%	14%	0%	0%	0%	0%	83%
CN(c1ccc(F)c(NC(=O)c2cccc(OC(C)(C)C#N)c2Cl)c1)c1ccc2nc(NC(=O)C3CC3)sc2n1	0%	0%	11%	6%	0%	1%	0%	59%	0%	0%	4%	0%	1%	18%	0%	2%	0%	39%	97%	14%
Cc1ccc(C)c(NC(=O)Nc2ccc(C)c(-c3ccc(C(=O)Nc4ccncc4)cc3)c2)c1 [GSK1398473]	37%	0%	4%	14%	0%	0%	37%	18%	27%	3%	0%	18%	3%	14%	0%	8%	0%	0%	3%	17%
CCOc1nccc(-c2c(-c3ccc(F)cc3)ncn2C2CCNCC2)n1 [SB-249175]	8%	32%	100%	0%	16%	20%	52%	39%	17%	20%	41%	83%	16%	46%	34%	12%	29%	4%	2%	71%
Cc1ccc(O)cc1Nc1ccnc2cc(-c3ccc(CN4CCCCC4)o3)ccc12 [GW557777]	0%	9%	0%	10%	0%	90.7%	0%	40%	1%	29%	0%	87%	0%	0%	0%	0%	1%	83%	97.8%	34%
COc1cc(Nc2nccc(N3CCC(NS(=O)(=O)c4ccc(NC(C)=O)cc4)CC3)n2)cc(OC)c1OC [GSK1379825]	0%	0%	27%	0%	0%	0%	5%	24%	11%	2%	0%	3%	0%	14%	15%	0%	9%	61%	0%	48%
CCNc1nccc(-c2c(-c3ccc(F)cc3)ncn2C2CCN(C)CC2)n1	0%	0%	0%	8%	5%	50%	9%	15%	6%	10%	13%	64%	0%	0%	5%	0%	14%	8%	0%	13%
Cc1ccc(Nc2ccnc(Nc3ccc(C)c(F)c3)n2)cc1O.Cl [GW582868]	0%	0%	0%	21%	0%	0%	0%	0%	9%	0%	0%	0%	0%	6%	0%	0%	1%	100%	0%	41%
CSc1ccc(NC2=C(c3ccc(Cl)cc3)C(=O)NC2=O)cc1 [SB-317658]	28%	0%	2%	30%	6%	0%	11%	0%	0%	0%	5%	0%	0%	29%	0%	0%	0%	9%	25%	8%
Nc1cccc(-c2ccc3c(N)n[nH]c3c2)c1 [GSK2193613]	12%	8%	35%	0%	13%	1%	1%	6%	7%	8%	0%	25%	0%	8%	0%	34%	33%	0%	0%	2%
Nc1ncc(-c2ccc3nccc(-c4ccncc4)c3c2)cc1S(=O)(=O)N1CCCCC1 [GSK1693850]	0%	0%	9%	17%	0%	37%	0%	0%	17%	24%	8%	50%	7%	14%	0%	17%	0%	0%	0%	69%
Cc1cccc(Nc2nc(NCCN)ncc2C(N)=O)c1 [GSK1292139]	12%	0%	0%	29%	20%	31%	46%	7%	18%	1%	21%	23%	14%	72%	0%	8%	9%	52%	19%	32%
O=C(Nc1n[nH]c2nc(-c3ccccc3)ccc12)C1CC1 [SB-708999]	5%	0%	13%	4%	0%	0%	0%	32%	4%	0%	30%	1%	17%	9%	15%	47%	23%	0%	28%	12%
Nc1ncnc2scc(-c3ccc(NC(=O)Cc4cc(F)ccc4F)cc3)c12.O=C(O)C(F)(F)F [SB-731254-M]	21%	15%	8%	0%	0%	14%	15%	0%	0%	6%	17%	18%	46%	27%	27%	23%	18%	11%	5%	28%
Cn1cc(-c2cnc(N)c3c(-c4ccc5c(c4)CCN5C(=O)Cc4ccccc4)csc23)cn1 [GSK2593074]	1%	38%	0%	2%	9%	42%	0%	9%	0%	7%	0%	18%	16%	0%	6%	0%	21%	9%	42%	69%
Cc1ccc(NC(=O)c2ccnc(N3CCCCC3)c2)cc1-c1ccc(C(=O)NCC2CC2)cc1 [GW775610]	0%	0%	0%	0%	0%	100%	0%	0%	16%	15%	0%	39%	19%	0%	5%	0%	0%	0%	0%	5%
